In article PMC7862700, “An all-to-all approach to the identification of sequence-specific readers for epigenetic DNA modifications on cytosine”:

What was measured:
Experiment in all cases: DAPPL (digital affinity profiling via proximity ligation, sequencing); 10 mM Tris-HCl pH 7.5, 50 mM NaCl, 1 mM DTT, 4% glycerol, room temperature, 30 min; GST-TFs on glutathione beads, 16-mer random dsDNA library, 0.1% formaldehyde crosslink after washing; high values mean tight binding
FEV = target: T1, FEV (Homo sapiens, UniProt Q99581 1-238); details: protein: recombinant; tags: N-terminal GST; dsDNA, one strand shown
T1 sequence: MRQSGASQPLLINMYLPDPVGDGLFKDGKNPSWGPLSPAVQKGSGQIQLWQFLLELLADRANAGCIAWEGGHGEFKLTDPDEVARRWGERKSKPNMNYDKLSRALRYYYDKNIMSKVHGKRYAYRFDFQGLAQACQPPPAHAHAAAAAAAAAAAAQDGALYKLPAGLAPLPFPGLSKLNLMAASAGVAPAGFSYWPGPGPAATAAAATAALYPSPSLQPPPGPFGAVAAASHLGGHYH
Outline: (§1)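 Each value of binding signal is a hexamer's read frequency for a factor divided by the same hexamer's frequency in the tag-only sample. Barcoded, bead-captured GST fusions of human transcription factors made in yeast were pooled with that sample and incubated with 200 nmole of a random double-stranded 16-mer DNA library in Tris/NaCl/DTT/glycerol buffer at room temperature for 30 min. Washing, 0.1% formaldehyde crosslinking, proximity ligation, PCR and Illumina NextSeq500 sequencing followed.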

ETV5 = ETV5 (Homo sapiens, UniProt P41161 1-510); details: protein: recombinant; tags: N-terminal GST; dsDNA, one strand shown
Outline: as §1

HSF1 = HSF1 (Homo sapiens, UniProt Q00613 1-529); details: protein: recombinant; tags: N-terminal GST; chain copies: 3; dsDNA, one strand shown
Outline: as §1

SPIC = target: T2, SPIC (Homo sapiens, UniProt Q8N5J4 1-248); details: protein: recombinant; tags: N-terminal GST; dsDNA, one strand shown
T2 sequence: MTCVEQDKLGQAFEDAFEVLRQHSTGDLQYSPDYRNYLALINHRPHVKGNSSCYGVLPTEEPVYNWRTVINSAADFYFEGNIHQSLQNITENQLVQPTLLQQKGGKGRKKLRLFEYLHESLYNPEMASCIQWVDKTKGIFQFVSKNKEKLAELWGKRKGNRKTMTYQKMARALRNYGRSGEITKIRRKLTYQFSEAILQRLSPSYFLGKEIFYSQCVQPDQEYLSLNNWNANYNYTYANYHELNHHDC
Outline: as §1

ELF4 = ELF4 (Homo sapiens, UniProt Q99607 1-663); details: protein: recombinant; tags: N-terminal GST; dsDNA, one strand shown
Outline: as §1

ELK4 = target: T3, ELK4 (Homo sapiens, UniProt P28324-2 1-405); details: protein: recombinant; tags: N-terminal GST; dsDNA, one strand shown
T3 sequence: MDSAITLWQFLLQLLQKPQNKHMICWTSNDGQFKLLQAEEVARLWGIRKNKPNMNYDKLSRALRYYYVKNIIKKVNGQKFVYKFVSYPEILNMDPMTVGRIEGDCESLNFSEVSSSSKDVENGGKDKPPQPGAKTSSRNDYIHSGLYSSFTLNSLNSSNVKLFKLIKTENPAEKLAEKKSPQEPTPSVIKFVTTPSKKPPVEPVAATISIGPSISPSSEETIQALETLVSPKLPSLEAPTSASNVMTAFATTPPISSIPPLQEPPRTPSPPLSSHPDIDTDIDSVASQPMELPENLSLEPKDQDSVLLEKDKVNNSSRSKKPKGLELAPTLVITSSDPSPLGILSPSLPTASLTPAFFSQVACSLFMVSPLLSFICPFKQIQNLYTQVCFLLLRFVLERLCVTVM
Outline: as §1

ETV2 = target: T4, ETV2 (Homo sapiens, UniProt O00321 1-342); details: protein: recombinant; tags: N-terminal GST; dsDNA, one strand shown
T4 sequence: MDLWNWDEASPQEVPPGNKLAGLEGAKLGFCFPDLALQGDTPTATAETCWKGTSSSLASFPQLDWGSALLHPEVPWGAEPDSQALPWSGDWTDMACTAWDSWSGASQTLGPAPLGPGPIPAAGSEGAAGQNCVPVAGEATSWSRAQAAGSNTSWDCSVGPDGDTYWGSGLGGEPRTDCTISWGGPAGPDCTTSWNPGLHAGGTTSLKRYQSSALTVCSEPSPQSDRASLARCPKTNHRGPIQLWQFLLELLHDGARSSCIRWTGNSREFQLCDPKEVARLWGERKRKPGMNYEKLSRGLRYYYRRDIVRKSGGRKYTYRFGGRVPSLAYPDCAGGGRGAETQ
Outline: as §1

ELF3 = target: T5, ELF3 (Homo sapiens, UniProt P78545 1-371); details: protein: recombinant; tags: N-terminal GST; dsDNA, one strand shown
T5 sequence: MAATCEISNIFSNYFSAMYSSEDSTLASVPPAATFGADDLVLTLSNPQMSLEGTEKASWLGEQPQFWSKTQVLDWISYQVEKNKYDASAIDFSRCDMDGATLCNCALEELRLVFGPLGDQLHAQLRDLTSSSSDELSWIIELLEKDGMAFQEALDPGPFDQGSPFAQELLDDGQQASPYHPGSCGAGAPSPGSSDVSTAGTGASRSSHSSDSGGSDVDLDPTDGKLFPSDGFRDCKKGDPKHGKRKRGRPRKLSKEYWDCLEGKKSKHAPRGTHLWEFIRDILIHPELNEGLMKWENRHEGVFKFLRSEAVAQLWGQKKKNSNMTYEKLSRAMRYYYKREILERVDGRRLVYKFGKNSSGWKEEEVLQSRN
Outline: as §1

CRX = CRX (Homo sapiens, UniProt O43186 1-299); details: protein: recombinant; tags: N-terminal GST; dsDNA, one strand shown
Outline: as §1

Chain of HSF1 (Q00613 whole entry): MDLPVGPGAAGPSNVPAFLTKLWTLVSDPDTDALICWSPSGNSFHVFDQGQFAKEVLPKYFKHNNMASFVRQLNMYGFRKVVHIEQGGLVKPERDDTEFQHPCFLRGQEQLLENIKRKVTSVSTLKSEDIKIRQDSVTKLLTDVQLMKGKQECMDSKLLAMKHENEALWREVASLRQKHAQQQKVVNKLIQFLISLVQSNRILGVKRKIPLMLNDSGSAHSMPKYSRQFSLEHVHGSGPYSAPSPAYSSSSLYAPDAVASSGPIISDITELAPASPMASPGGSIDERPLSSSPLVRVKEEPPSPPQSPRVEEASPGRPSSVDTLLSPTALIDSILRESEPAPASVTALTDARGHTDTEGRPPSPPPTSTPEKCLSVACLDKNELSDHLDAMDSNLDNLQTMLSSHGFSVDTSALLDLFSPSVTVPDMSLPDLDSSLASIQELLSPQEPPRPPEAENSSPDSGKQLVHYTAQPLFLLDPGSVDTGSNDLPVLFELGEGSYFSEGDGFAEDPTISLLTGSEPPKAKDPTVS
Chain of CRX (O43186 whole entry): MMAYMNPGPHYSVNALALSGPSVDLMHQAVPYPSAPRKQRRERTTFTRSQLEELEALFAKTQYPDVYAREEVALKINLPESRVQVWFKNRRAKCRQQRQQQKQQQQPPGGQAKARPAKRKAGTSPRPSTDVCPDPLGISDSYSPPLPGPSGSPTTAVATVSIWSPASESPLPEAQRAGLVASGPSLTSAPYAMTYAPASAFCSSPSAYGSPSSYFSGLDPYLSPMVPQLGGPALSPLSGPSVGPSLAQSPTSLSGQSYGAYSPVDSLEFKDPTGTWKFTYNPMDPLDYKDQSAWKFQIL
Chain of ELF4 (Q99607 whole entry): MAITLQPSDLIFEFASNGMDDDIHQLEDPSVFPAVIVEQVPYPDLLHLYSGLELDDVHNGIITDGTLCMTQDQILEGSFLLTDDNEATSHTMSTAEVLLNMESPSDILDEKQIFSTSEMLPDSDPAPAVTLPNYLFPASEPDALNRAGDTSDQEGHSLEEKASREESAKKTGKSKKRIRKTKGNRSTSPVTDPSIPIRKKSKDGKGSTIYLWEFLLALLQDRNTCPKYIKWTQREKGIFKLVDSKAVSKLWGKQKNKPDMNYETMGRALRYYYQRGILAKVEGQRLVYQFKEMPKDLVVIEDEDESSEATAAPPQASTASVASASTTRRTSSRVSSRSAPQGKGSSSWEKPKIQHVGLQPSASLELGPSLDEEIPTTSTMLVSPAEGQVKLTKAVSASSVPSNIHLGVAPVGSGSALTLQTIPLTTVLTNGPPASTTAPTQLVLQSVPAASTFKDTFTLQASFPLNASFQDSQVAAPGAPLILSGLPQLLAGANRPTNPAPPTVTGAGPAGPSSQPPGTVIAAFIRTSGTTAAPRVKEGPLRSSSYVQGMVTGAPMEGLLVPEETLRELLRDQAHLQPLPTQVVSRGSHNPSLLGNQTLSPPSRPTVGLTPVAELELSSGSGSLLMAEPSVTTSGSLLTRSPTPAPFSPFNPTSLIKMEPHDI
Chain of ETV5 (P41161 whole entry): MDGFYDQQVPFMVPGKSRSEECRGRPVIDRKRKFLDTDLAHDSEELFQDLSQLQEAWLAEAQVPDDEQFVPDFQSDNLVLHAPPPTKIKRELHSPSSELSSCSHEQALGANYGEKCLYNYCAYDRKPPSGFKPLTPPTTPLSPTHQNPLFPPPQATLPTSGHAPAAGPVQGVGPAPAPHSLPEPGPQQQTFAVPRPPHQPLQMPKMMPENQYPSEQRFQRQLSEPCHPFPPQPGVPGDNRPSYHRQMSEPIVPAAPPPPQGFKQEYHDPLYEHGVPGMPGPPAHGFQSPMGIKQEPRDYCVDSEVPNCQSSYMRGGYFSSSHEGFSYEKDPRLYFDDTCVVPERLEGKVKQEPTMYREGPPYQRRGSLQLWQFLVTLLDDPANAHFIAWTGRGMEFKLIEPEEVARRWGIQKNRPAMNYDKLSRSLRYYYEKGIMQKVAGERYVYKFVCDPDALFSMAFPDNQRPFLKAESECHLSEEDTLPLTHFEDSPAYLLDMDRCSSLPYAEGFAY

## GCTCCG
FEV
  binding signal: 1.42 fold enrichment (6-mer frequency, TF over GST control)
ETV5
  binding signal: 1.33 fold enrichment (6-mer frequency, TF over GST control)
HSF1
  binding signal: 1.2 fold enrichment (6-mer frequency, TF over GST control)
SPIC
  binding signal: 1.54 fold enrichment (6-mer frequency, TF over GST control)
ELF4
  binding signal: 1.39 fold enrichment (6-mer frequency, TF over GST control)
ELK4
  binding signal: 1.33 fold enrichment (6-mer frequency, TF over GST control)
ETV2
  binding signal: 1.32 fold enrichment (6-mer frequency, TF over GST control)
ELF3
  binding signal: 1.32 fold enrichment (6-mer frequency, TF over GST control)
CRX
  binding signal: 1.07 fold enrichment (6-mer frequency, TF over GST control)
